Hits are enriched below; roughly 28% of the tested compounds scored in any of these assays.
CYP2C9 act: human CYP2C9 activators, primary screen, biochemical, luminescence; AID 1024, 2008; Cytochrome P450 2C9 (Homo sapiens), P11712; activation factor at 5 µM; recombinant CYP2C9, luciferin-H conversion; stronger effect = higher value; factor 1 = untreated enzyme, 0 = blocked; 96,000 compounds, 1.4% hits;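 active = activation factor of 2 or more for CYP2C9 at a 5 µM dose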;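 also: 0 = sulfaphenazole-blocked wells and 1 = vehicle-only wells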
hDAT+cocaine: changed hDAT dopamine uptake under cocaine IC80, either direction, primary screen, cocaine antagonist project, cell-based, LLC-PK1 hDAT, [14C]-dopamine uptake, MLSMR. Sodium-dependent dopamine transporter (Homo sapiens), Q01959. LLC-PK1 hDAT cells, [14C]-dopamine uptake with cocaine IC80; actives deviate in either direction. B-score at 10 µM. 110,000 compounds, 1.3% hits;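 active = Z score or B-score, a plate-position-corrected score, falls beyond the plate's 99.7% confidence bounds, in either direction; inactive = both scores lie inside the 99.7% bounds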;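 also: scored against the spread of the other compound wells on the same plate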
CYP2C9 inh: blockers of cytochrome P450 2C9 activity – biochemical, luminescence, ADME assay, primary screen | P11712 | CYP2C9 Supersomes, luciferin-H conversion | inhibition, % at 5 µM | 96,000 compounds, 20% hits;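 active = blocking of liver enzyme CYP2C9 beyond about 50% at 5 µM, limit read from the data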
CYP2C19 inhib: blockers of cytochrome P450 2C19 activity – biochemical, luminescence, ADME assay, primary screen | 96,000 compounds, 21% hits | P33261 | inhibition, % at 5 µM | CYP2C19 Supersomes, luciferin-H EGE luminescence, 30 min | AID 778, 2007;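 active = CYP2C19 inhibition above a set limit at 5 µM in the primary screen, cut at about 50% in these data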;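 also: plate controls were negative control wells for no effect and 2.5 mM tranylcypromine positive control for full effect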
Target sequence (P33261 whole entry, looked up): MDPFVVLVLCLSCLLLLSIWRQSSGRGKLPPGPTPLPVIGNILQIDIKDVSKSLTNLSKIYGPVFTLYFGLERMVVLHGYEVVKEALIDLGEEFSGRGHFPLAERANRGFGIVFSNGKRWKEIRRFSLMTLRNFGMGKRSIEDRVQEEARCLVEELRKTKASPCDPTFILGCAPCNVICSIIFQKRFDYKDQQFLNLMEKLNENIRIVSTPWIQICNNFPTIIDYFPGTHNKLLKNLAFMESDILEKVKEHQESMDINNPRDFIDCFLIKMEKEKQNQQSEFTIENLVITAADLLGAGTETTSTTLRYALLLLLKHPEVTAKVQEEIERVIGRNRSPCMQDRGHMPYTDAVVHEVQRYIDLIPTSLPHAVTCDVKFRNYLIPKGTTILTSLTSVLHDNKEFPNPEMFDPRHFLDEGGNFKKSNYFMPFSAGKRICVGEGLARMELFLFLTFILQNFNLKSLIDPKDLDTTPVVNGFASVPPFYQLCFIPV
D1 allo mod: D1 CRE-luciferase signal change, two-sided – cell-based, HEK293 D1, dopamine EC30, D1 allosteric modulator project, primary screen | D(1A) dopamine receptor (Homo sapiens), P21728 | dopamine EC30 potentiation; actives deviate in either direction | B-score at 10 µM | 58,000 compounds, 5.9% hits | AID 641, 2007;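 active = luminescence count or its row- and column-corrected plate score outside the 99.7% band of the plate's sample wells, on either side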
CYP2C19 activ: human CYP2C19 activators, primary screen, biochemical, luminescence | Cytochrome P450 2C19 (Homo sapiens), P33261 | recombinant CYP2C19, luciferin-H EGE luminescence; stronger effect = higher value; 0 = fully inhibited enzyme, 1 = untreated enzyme | activation factor at 5 µM | 96,000 tested, under 10 active;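 active = activation factor of at least 2 at 5 µM in the primary screen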;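 also: 0 = wells with 2.5 mM tranylcypromine and 1 = vehicle-only wells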
D1 mod confirm: D1 receptor positive allosteric modulators, retest, confirmation, cell-based, HEK293 D1, CRE-luciferase, duplicate. dopamine EC30 potentiation; stronger effect = higher value. shares compounds with D1 allo mod. 2,200 compounds, 88% hits. luminescence at 10 µM;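 active = luminescence in either of two replicates above the same-plate mean plus 3 SD of the low-dose dopamine control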
D1 ag no DA: D1 receptor agonism without dopamine, confirmation, mechanism study for D1 allosteric modulator project, cell-based, HEK293 D1, CRE-luciferase, secondary assay 1; shares compounds with D1 allo mod; luminescence, no dopamine; stronger effect = higher value; luminescence at 10 µM; 1,900 compounds, 0.8% hits; AID 646, 2007; in the data active = luminescence above about 3900
Isoprot counter: alters isoproterenol CRE-luciferase response in HEK293 cells; shares compounds with D1 allo mod; HEK293 D1 CRE-luciferase, isoproterenol EC30 counter-screen; calls only at 10 µM; 2,200 compounds, 63% hits;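 active = luminescence in either replicate above plate mean of wells with a partly effective reference agonist dose plus 3 SD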;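 also: isoproterenol raises cAMP through native beta-adrenoceptor Gs so signal bypasses D1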
Starred values were filed as active, the others as inactive; i = inactive; . = no result given; + = active, no number.

SMILES | CYP2C9 act | hDAT+cocaine | CYP2C9 inh | CYP2C19 inhib | D1 allo mod | CYP2C19 activ | D1 mod confirm | D1 ag no DA | Isoprot counter
Cn1cccc1Cc1nnc(SCC(=O)NC2CCCCC2)n1CCc1ccccc1 | 0.6 | 0.944 | 42.3 | 44.2 | 1.46* | 0.6 | 5188 | 1520 | i
NC(=O)CC(NC(=O)Cc1cccc2ccccc12)c1ccc(N2CCN(c3ccc(F)cc3)CC2)c([N+](=O)[O-])c1 (stereo unspecified) | . | -1.47 | . | . | . | . | . | . | .
COC(C)(C)c1cc(C(C)(C)C)nc(N)n1 | 1 | -0.0196 | 4.0 | 8.5 | 3.09* | 0.9 | 10892* | . | +
O=C(O)CC(NC(=O)COc1ccc(Cl)cc1Cl)C(=O)O (stereo unspecified) | 1.1 | -0.537 | -10.0 | 0.2 | -0.00536 | 1 | . | . | .
COc1ccc(-c2nnc(SCC(=O)Nc3ncc(C)s3)n2-c2ccccc2)cc1OC | 0.5 | 1.27 | 51.3* | 61.7* | 3.65* | 0.4 | 11512* | 1492 | +
O=C(Nc1ccccc1-c1ccccc1)c1cnccn1 | 0.6 | -0.701 | 41.4 | 48.9 | 5.21* | 0.5 | 9324* | 1564 | +
Cc1nn(C)c(C)c1/C=N/O | 1.2 | -0.00939 | -21.3 | -13.6 | . | 1.1 | . | . | .
CCOC(=O)C1CCCN(c2nc3ccccc3nc2C(C#N)C(=O)OCC)C1 (stereo unspecified) | 0 | -0.0352 | 95.8* | 93.2* | 2.95* | 0.1 | 8656* | 1548 | i
COC(=O)C1=C(C(=O)OC)[C@@H]2Nc3ccccc3[C@@]23C[C@@H](C(=O)OC)N=C3N1 | . | 0.601 | . | . | . | . | . | . | .
Cc1cc(C)n(C(=O)CNC(=O)c2ccco2)n1 | 0.9 | -0.171 | 14.7 | 14.2 | 0.322 | 0.9 | . | . | .
Cc1ccc(/C=C/c2ccc(=O)n(Cc3ccc(Cl)cc3Cl)n2)cc1 | 0.5 | . | 48.0 | 22.5 | . | 0.8 | . | . | .
CCOC(=O)CSc1nc2sc3c(c2c(=O)n1CC)CC(C)(C)OC3 | 0.6 | -1.09 | 37.1 | 11.5 | 5.9* | 0.9 | 8088* | 1472 | +
O=C1CCCCCN1Cc1ccccc1 | 1 | -1.92 | -2.7 | 35.2 | . | 0.6 | . | . | .
COc1ccc(-c2nnc(N3CCC(C)CC3)c3ccccc23)cc1 | 0.7 | . | 27.0 | 18.1 | . | 0.8 | . | . | .
O=C(Nn1cnnc1)c1ccncc1 | 0.9 | -0.0161 | 9.4 | -0.3 | -0.0341 | 1 | . | . | .
Brc1ccc(-c2nn3c(-c4ccccn4)nnc3s2)o1 | 0.9 | 1.71 | 11.5 | 43.2 | 1.54 | 0.6 | . | . | .
CCOC(=O)c1[nH]cnc1C(=O)Nc1ccncc1 | 0.5 | -0.0397 | 54.2* | 33.0 | 13.3* | 0.7 | 14788* | 1588 | +
CC(C)CNc1oc(-c2ccc(F)cc2)nc1C#N | 0.6 | 0.0993 | 40.4 | 16.3 | 13* | 0.8 | 14732* | 1924 | +
COc1ccc(-c2noc(CCC(=O)Nc3cccnc3)n2)cc1OC | 0.7 | 0.239 | 27.8 | 30.2 | 4.65* | 0.7 | 17976* | 1752 | i
COC(=O)c1c(NC(=O)CSc2n[nH]c(N)n2)sc(C)c1C | 0.7 | -1.29 | 31.5 | 13.3 | 1.48 | 0.9 | . | . | .
NC1=NC(c2ccc(Br)cc2)n2c(nc3ccccc32)N1 (stereo unspecified) | 0.6 | -1.08 | 38.2 | 94.2* | 10.2* | 0.1 | 11596* | 1556 | i

From PubChem
